Consider 35 sequences from paper PMC5700166.

The first test deals with T1, GST-Co-NF-kB (Capsaspora owczarzaki, UniProt F1ARL5 200-546).
T1 sequence: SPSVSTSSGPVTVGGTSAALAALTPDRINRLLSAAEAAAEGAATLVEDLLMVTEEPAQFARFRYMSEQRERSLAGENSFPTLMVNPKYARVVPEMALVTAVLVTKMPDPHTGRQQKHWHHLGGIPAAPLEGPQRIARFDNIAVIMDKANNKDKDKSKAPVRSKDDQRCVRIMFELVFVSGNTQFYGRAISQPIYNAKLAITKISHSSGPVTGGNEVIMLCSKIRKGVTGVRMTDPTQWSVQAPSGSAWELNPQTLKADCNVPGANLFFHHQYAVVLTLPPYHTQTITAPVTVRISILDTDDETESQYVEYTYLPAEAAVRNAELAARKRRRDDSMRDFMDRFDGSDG
The experiment in a line: protein-binding microarray (PBM); PBM: ~300 nM protein, 6 mM HEPES pH 7.8, 80 mM KCl, 0.5 mM EDTA, 0.5 mM EGTA, 6% glycerol, 35 ng/ul poly-dIdC, 1% milk, 1 h, room temperature; Ap Aiptasia and Nv Nematostella (sea anemones) / Co Capsaspora / Aq Amphimedon (sponge) / Dm Drosophila / Hu human; RHD is the Rel homology domain; high values mean tight binding. Particulars: dsDNA, one strand shown.
Turning to “CCGATTAACATCAAAAAATTCCGTGATGTTAATCGGGTCTTGATTCGCTTGACGCTGCTG”, the binding signal is 1.34 z-score.

The sequence “CCGATTAACATCACGGAAATTTATGATGTTAATCGGGTCTTGATTCGCTTGACGCTGCTG” gave a binding signal of 1.07 z-score. Turning to “CCGATTAACATCACGGAAATTTCTGATGTTAATCGGGTCTTGATTCGCTTGACGCTGCTG”, the binding signal was 1.12 z-score.

The target in another test is T2, GST-Dm-Relish (Drosophila melanogaster, UniProt Q94527 99-473).
T2 sequence: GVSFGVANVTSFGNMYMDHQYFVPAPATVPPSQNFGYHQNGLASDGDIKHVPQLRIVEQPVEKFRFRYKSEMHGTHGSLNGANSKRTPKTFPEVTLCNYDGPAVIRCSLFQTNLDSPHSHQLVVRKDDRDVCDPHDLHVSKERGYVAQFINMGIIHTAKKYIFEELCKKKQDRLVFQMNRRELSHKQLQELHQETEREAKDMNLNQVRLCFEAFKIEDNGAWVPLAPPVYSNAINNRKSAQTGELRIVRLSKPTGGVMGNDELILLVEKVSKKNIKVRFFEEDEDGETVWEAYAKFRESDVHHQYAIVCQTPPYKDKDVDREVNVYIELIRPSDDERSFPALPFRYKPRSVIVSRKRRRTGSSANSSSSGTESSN
The description is as above. Particulars: dsDNA, one strand shown.
“CCGATTAACATCAGGAAAGTACATGATGTTAATCGGGTCTTGATTCGCTTGACGCTGCTG” had a binding signal of 6.88 z-score. On the same count and under the same terms, the value for “CCGATTAACATCAGAAATTTTCCTGATGTTAATCGGGTCTTGATTCGCTTGACGCTGCTG” was 1.39 z-score; that for “CCGATTAACATCAGGGCAAGTACTGATGTTAATCGGGTCTTGATTCGCTTGACGCTGCTG” was 1.44 z-score. In the case of “CCGATTAACATCACAGGGTTTCCTGATGTTAATCGGGTCTTGATTCGCTTGACGCTGCTG”, the binding signal turned out to be 2.82 z-score. “CCGATTAACATCACGGAATTTTATGATGTTAATCGGGTCTTGATTCGCTTGACGCTGCTG”: the binding signal came to 1.2 z-score. The same measure, in the same setting: the figure for “CCGATTAACATCAGGAAATCCACTGATGTTAATCGGGTCTTGATTCGCTTGACGCTGCTG” is 2.24 z-score.

In turn, “CCGATTAACATCAGAAAATTTCCTGATGTTAATCGGGTCTTGATTCGCTTGACGCTGCTG” came in with a binding signal of 1.75 z-score. On the same count and under the same terms, the value for “CCGATTAACATCAGGATTTACCATGATGTTAATCGGGTCTTGATTCGCTTGACGCTGCTG” was 3.08 z-score; that for “CCGATTAACATCAGAGGATTTCCTGATGTTAATCGGGTCTTGATTCGCTTGACGCTGCTG” was 1.74 z-score. The same measure, in the same setting: the value for “CCGATTAACATCAAGGAAAGTACTGATGTTAATCGGGTCTTGATTCGCTTGACGCTGCTG” was 4.7 z-score; that for “CCGATTAACATCAAGGAATTCCATGATGTTAATCGGGTCTTGATTCGCTTGACGCTGCTG” was 2.32 z-score; that for “CCGATTAACATCAAAAAATTCCTTGATGTTAATCGGGTCTTGATTCGCTTGACGCTGCTG” was 2.73 z-score. The same measure, in the same setting: the figure for “CCGATTAACATCAAGGAATTCCGTGATGTTAATCGGGTCTTGATTCGCTTGACGCTGCTG” is 1.78 z-score; for “CCGATTAACATCAAAAAATTCCGTGATGTTAATCGGGTCTTGATTCGCTTGACGCTGCTG” it is 2.44 z-score. On to “CCGATTAACATCAGGTTTTTCCATGATGTTAATCGGGTCTTGATTCGCTTGACGCTGCTG”, for which the binding signal was found to be 2.68 z-score. As to “CCGATTAACATCAGGAATTCCAATGATGTTAATCGGGTCTTGATTCGCTTGACGCTGCTG”, the binding signal came out at 2.77 z-score.

The sequence “CCGATTAACATCAAAAATTCCGCTGATGTTAATCGGGTCTTGATTCGCTTGACGCTGCTG” had a binding signal of 1.22 z-score. As to “CCGATTAACATCACGTAAATTCCTGATGTTAATCGGGTCTTGATTCGCTTGACGCTGCTG”, the binding signal was 1.43 z-score. For “CCGATTAACATCACGGAAATTTATGATGTTAATCGGGTCTTGATTCGCTTGACGCTGCTG”, the binding signal amounted to 1.11 z-score.

“CCGATTAACATCAAGTAATTTCCTGATGTTAATCGGGTCTTGATTCGCTTGACGCTGCTG” returned a binding signal of 2.36 z-score. The same measure, in the same setting: the figure for “CCGATTAACATCAGGAATTCCGATGATGTTAATCGGGTCTTGATTCGCTTGACGCTGCTG” is 2.4 z-score; for “CCGATTAACATCACGGGATGTACTGATGTTAATCGGGTCTTGATTCGCTTGACGCTGCTG” it is 5.98 z-score. In turn, “CCGATTAACATCAAAAATTCCGTTGATGTTAATCGGGTCTTGATTCGCTTGACGCTGCTG” showed a binding signal of 1.08 z-score.

“CCGATTAACATCAATAAATTTCCTGATGTTAATCGGGTCTTGATTCGCTTGACGCTGCTG” showed a binding signal of 1.55 z-score. Same read-out and setting: the value for “CCGATTAACATCACGGTTTTTCCTGATGTTAATCGGGTCTTGATTCGCTTGACGCTGCTG” was 3.51 z-score.

Turning to “CCGATTAACATCAGGGATGCCCATGATGTTAATCGGGTCTTGATTCGCTTGACGCTGCTG”, the binding signal was determined as 6.66 z-score. In turn, “CCGATTAACATCAAGTAAATTCCTGATGTTAATCGGGTCTTGATTCGCTTGACGCTGCTG” gave a binding signal of 2.49 z-score. Sequence “CCGATTAACATCAGAAATTTCCATGATGTTAATCGGGTCTTGATTCGCTTGACGCTGCTG” returned a binding signal of 1.25 z-score. “CCGATTAACATCAGGAATTTCCATGATGTTAATCGGGTCTTGATTCGCTTGACGCTGCTG” yielded a binding signal of 2.65 z-score.

Consider “CCGATTAACATCACGGAAACTCCTGATGTTAATCGGGTCTTGATTCGCTTGACGCTGCTG”, for which the binding signal amounted to 1.23 z-score. Turning to “CCGATTAACATCAGGAAATTACATGATGTTAATCGGGTCTTGATTCGCTTGACGCTGCTG”, the binding signal stood at 5.09 z-score.

The sequence “CCGATTAACATCACGGCCTTTCCTGATGTTAATCGGGTCTTGATTCGCTTGACGCTGCTG” had a binding signal of 1.05 z-score. The same measure, in the same setting: the figure for “CCGATTAACATCAGGATTTTTCATGATGTTAATCGGGTCTTGATTCGCTTGACGCTGCTG” is 1.76 z-score; for “CCGATTAACATCAGGAATTTACATGATGTTAATCGGGTCTTGATTCGCTTGACGCTGCTG” it is 5.41 z-score.
